Test results: PubChem BioAssay (NCATS)
Inconclusive results are not listed. Activity calls are given as the source filed them. The call rests on the fitted dose curve; in most records, active means well fitted cell-killing curve with a large enough effect; inconclusive means small, poorly fitted or top-dose-only effect; inactive means flat fitted curve, though single readings scatter.

Assay: Vero cells viability qHTS for Zika virus inhibitors (AID 1347167)
Settings: cytotoxicity counter-screen (Zika); series mostly up to 45.9 µM; activity change, negative = cytotoxicity: at the top concentration
Method in brief: (§1)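 Luminescent ATP readout (CellTiter Glo) after 30 min at 37 degrees C gives viability; cells in DMEM + 4% FBS were treated 24 to 48 hours with compound, following overnight attachment.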
On the % scale 0 is the no-effect control and ±100 the full control effect.

SMILES	activity change, negative = cytotoxicity
CN(C)c1cc(NC(=O)CNC(C)(C)C)c(O)c2c1C[C@@H]1C[C@H]3[C@H](N(C)C)C(=O)C(C(N)=O)=C(O)[C@@]3(O)C(=O)C1=C2O	-2.12% (inactive)
NC(=O)c1ccc2nc(-c3ccc(Oc4ccc(Cl)cc4)cc3)[nH]c2c1	-3.37% (inactive)
CC1CCC(C(=O)N(c2cc(C#CC(C)(C)C)sc2C(=O)O)C2CCC(O)CC2)CC1 (configuration not stated)	-3.09% (inactive)

Assay: HepG2 cells viability qHTS for Zika virus inhibitors (AID 1347168)
Settings: Zika counter-screen; series mostly up to 45.9 µM; activity change, negative = cytotoxicity: at the top concentration
Method in brief: as §1

SMILES	activity change, negative = cytotoxicity
Cc1cc(OCCCc2c(C(=O)O)n(Cc3cccnc3)c3c(-c4c(COc5ccc(N6CCN([S+](C)(=O)[O-])CC6)cc5)nn(C)c4C)cccc23)cc(C)c1Cl	-20.7% (inactive)
CN(C)c1cc(NC(=O)CNC(C)(C)C)c(O)c2c1C[C@@H]1C[C@H]3[C@H](N(C)C)C(=O)C(C(N)=O)=C(O)[C@@]3(O)C(=O)C1=C2O	-14.5% (inactive)
NC(=O)c1ccc2nc(-c3ccc(Oc4ccc(Cl)cc4)cc3)[nH]c2c1	-21.8% (inactive)
CC1CCC(C(=O)N(c2cc(C#CC(C)(C)C)sc2C(=O)O)C2CCC(O)CC2)CC1 (configuration not stated)	16.4% (inactive)
